Values joined by “and” are separate entries in the source; they are usually repeats but may differ in a detail not shown here. Equal values may be shown once. Compounds without any hit were thinned out: in the full panel of roughly 83,000, 20% have a hit.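 48-hour exposure, single concentration, 96-well plates; percent growth endpoint where 0 means no net growth. Active: below 10.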 Active and inactive are the calls of the source.
Tests used:
Experiment in all cases: NCI-60 one-dose screen, 48 h (100 = growth as untreated, 0 = no growth, -100 = all killed)
Conditions in all cases: 10 µM unless noted
RPMI-8226 leukemia = tested on: RPMI-8226 leukemia
OVCAR-8 ovarian = tested on: OVCAR-8 ovarian
OVCAR-5 ovarian = tested on: OVCAR-5 ovarian
OVCAR-4 ovarian = tested on: OVCAR-4 ovarian
IGROV1 ovarian = tested on: IGROV1 ovarian
OVCAR-3 ovarian = tested on: OVCAR-3 ovarian
HS 578T breast = tested on: HS 578T breast
NCI/ADR-RES ovarian = tested on: NCI/ADR-RES ovarian
SK-OV-3 ovarian = tested on: SK-OV-3 ovarian

| SMILES | growth (RPMI-8226 leukemia) | growth (OVCAR-8 ovarian) | growth (OVCAR-5 ovarian) | growth (OVCAR-4 ovarian) | growth (IGROV1 ovarian) | growth (OVCAR-3 ovarian) | growth (HS 578T breast) | growth (NCI/ADR-RES ovarian) | growth (SK-OV-3 ovarian) |
| --- | --- | --- | --- | --- | --- | --- | --- | --- | --- |
| COC(=O)c1cc(C(C)=O)n2c3ccccc3c3ccccc3c12 | 87.7% (inactive) | 50.5% (inactive) | 92.6% (inactive) | 44.3% (inactive) | 41.5% (inactive) | 73.4% (inactive) | 29.8% (inactive) | 44.6% (inactive) |  |
| Cn1cc(-c2cc(N)n3nc(-c4c[nH]c5ccccc45)cc3n2)c2cc(F)ccc21 | 0.774% (active) | -43.2% (active) | 34.4% (inactive) | 35.3% (inactive) | 21.2% (inactive) | 15.8% (inactive) | 79.5% (inactive) | 19.1% (inactive) | 97.9% (inactive) |
| Cc1ccc2c(c1)nc(-c1ccccc1)n2CC(=O)N=Nc1c(O)[nH]c2ccc(Cl)cc12 | -17% (active) | -66.9% (active) | -52.5% (active) | -71.3% (active) | -86% (active) | -70.3% (active) | -32.9% (active) | -73% (active) | -72.6% (active) |
| O=C1Nc2ccccc2/C1=C\c1ccc(OCC(=O)c2ccc(Br)cc2)cc1 | 49.2% (inactive) | 69.6% (inactive) | 93.2% (inactive) | 58.2% (inactive) | 78.3% (inactive) | 77.5% (inactive) | 84.5% (inactive) | 47.8% (inactive) | 101% (inactive) |
| CN(C(=O)CN1C(=O)/C(=C/c2ccco2)SC1=S)C1CCS(=O)(=O)C1 (stereo unspecified) | 98% (inactive) | 96% (inactive) | 111% (inactive) | 106% (inactive) | 116% (inactive) | 99.9% (inactive) | 111% (inactive) | 96.4% (inactive) | 91.3% (inactive) |
| Cc1nn(-c2ccccc2)c2nc(C)n(C(=O)N/N=C/c3ccccc3)c(=O)c12 | 103% (inactive) | 101% (inactive) | 101% (inactive) | 101% (inactive) |  | 118% (inactive) | 84.3% (inactive) | 100% (inactive) | 95.5% (inactive) |
| Cc1[nH]nc2ccc3nc(-c4cn[nH]c4C(F)(F)F)c4c(c3c12)CCCC4 | 1.04% (active) | 4.15% (active) | 3.15% (active) | 29.6% (inactive) | -42.4% (active) | -15% (active) | -28.6% (active) | 19.8% (inactive) | -54.2% (active) |
| COc1ccc(C2=Nc3c(N)nc(N)nc3NC(c3ccc(Oc4nc(Nc5ccc(F)cc5)nc(N(C)C)n4)c(OC)c3)C2)cc1 (stereo unspecified) | 36.2% (inactive) | 81.7% (inactive) | 108% (inactive) | 48.4% (inactive) | 63.5% (inactive) | 82.5% (inactive) | 37.6% (inactive) | 62.7% (inactive) | 93.2% (inactive) |
| O=C1C=CC(=CC=C2N(Cc3ccc4ccccc4c3)c3ccccc3N2Cc2ccc3ccccc3c2)C=C1 | -5.25% (active) and -13.4% (active) | 20.2% (inactive) and 24.9% (inactive) | 36.6% (inactive) and 47.2% (inactive) | 37.9% (inactive) and 27.6% (inactive) |  | 24.2% (inactive) and -1.46% (active) | 52.3% (inactive) and 32.6% (inactive) | 104% (inactive) and 102% (inactive) | 13.4% (inactive) and 46.4% (inactive) |
| CC1=C(C(=O)OC(C)C)C(c2ccc(O)cc2)NC(=O)N1 (stereo unspecified) | 98.9% (inactive) | 108% (inactive) | 105% (inactive) | 100% (inactive) |  | 108% (inactive) | 99.8% (inactive) | 99.8% (inactive) | 106% (inactive) |
| COc1ccc(-c2cc(C(=O)N=Nc3c(O)[nH]c4ccc(Cl)cc34)c3ccccc3n2)cc1OC | 119% (inactive) | 110% (inactive) | 104% (inactive) | 116% (inactive) | 93% (inactive) | 118% (inactive) | 110% (inactive) | 98.2% (inactive) | 154% (inactive) |
| N#Cc1ccc(C(=O)CSc2nc3c(c(Nc4ccc(S(N)(=O)=O)cc4)n2)CCC3)cc1 |  | 3.1% (active) | 70.8% (inactive) | 43.9% (inactive) | 15.8% (inactive) | 97.1% (inactive) | 26.1% (inactive) | 53% (inactive) | 67.2% (inactive) |
| O=C(c1ccc(O)cc1)C1[C@H](c2ccccc2Br)[C@@H](c2ccccc2)NC12C(=O)Nc1ccccc12 (stereo partly specified) | 31.4% (inactive) | 30.2% (inactive) | 56.7% (inactive) | 48.3% (inactive) | 26.6% (inactive) | 20.7% (inactive) | 49.1% (inactive) | 53.1% (inactive) | 70.5% (inactive) |
| CCCCCCCOc1ccc(S(=O)(=O)Nc2ccc(C)c(F)c2C(=O)O)cc1 | 54.9% (inactive) | 97.1% (inactive) | 107% (inactive) | 90.1% (inactive) | 109% (inactive) | 99.9% (inactive) | 87.8% (inactive) | 94.4% (inactive) | 104% (inactive) |
